Assay outcomes (PubChem BioAssay)
Sfp inh – blocks B. subtilis Sfp PPTase activity. Potency, µM, usual class: inhibitors. Biochemical Sfp PPTase activity, qHTS. Q9F4F7. AID 1490. 310,000 compounds, 3.5% hits;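 also: the enzyme is Sfp with the accession as filed and its product quenches rhodamine fluorescence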
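After 15 min at room temperature with compound, 15 nM Sfp received 5 uM rhodamine-CoA plus 12.5 uM BHQ-2-ybbR (50 mM Hepes pH 7.6, 10 mM MgCl2). Rate came from the fluorescence difference over 30 min, ex 525/em 598 nm.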
JMJD2A Tudor – blocks the human JMJD2A Tudor domain; O75164; AlphaScreen JMJD2A-Tudor / H3K4me3 peptide binding; Potency, µM (titrated, usually from 114 µM), usual class: inhibitors; 390,000 compounds, 4.4% hits; also: nearly all actives have a fitted effect of over 50% in size
HP1b binding inh – blocks HP1-beta chromodomain binding to methylated histone tails | P83916 | AlphaScreen HP1-beta / biotin-H3K9me3 peptide binding | Potency, µM (highest dose often 114 µM), actives largely listed as inhibitors | 390,000 compounds, 0.56% hits | AID 540317; also: nearly all actives have a fitted effect of over 70% in size
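AlphaScreen: HP1-beta (50 nM) preformed 30 min with biotin-H3(1-18)K9me3 peptide (50 nM) in PBS pH 7.4, 0.01% Tween-20. Compound added for 30 min at RT, then streptavidin donor/nickel chelate acceptor beads (10 ug/mL) for 30 min.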
BAZ2B block – BAZ2B (human) inhibition; Potency, µM (top dose mostly 114 µM), most hits filed as inhibitors; Q9UIF8; 360,000 compounds, 4.4% hits; AlphaScreen BAZ2B-H3K14Ac peptide displacement; also: nearly all actives have a fitted effect of over 60% in size
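Complex of BAZ2B and biotin-H3K14Ac (50 nM apiece) forms over 30 min at RT, then faces library compounds up to 110 uM for another 30 min; AlphaScreen beads added, 20 min dark incubation, luminescence read.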
G9a block – inhibitors of human histone lysine methyltransferase G9a. 350,000 compounds, 8.8% hits. Potency, µM (highest dose often 102 µM), usual class: inhibitors. AID 504332. G9a H3K9 monomethylation, AlphaScreen, 2 h; also: nearly all actives have a fitted effect of over 75% in size
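Enzyme 20 nM + cpd, 15 min RT; add b-H3K9 pep 500 nM / SAM 20 uM; 2 h RT; anti-H3K9me1 Ab 0.5 ug/mL + SA donor / anti-rabbit acceptor beads 20 ug/mL each, 10 min; AlphaScreen read.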
Hits are given with their value; 0 = inactive; ? = inconclusive; - = not tested or not shown; [ ] = dose if it differs, or a comment. Compounds with a hit are over-represented: about 12% of the library has one in this group of screens. Calls follow the shape of the dose curve; as a rule, active = well fitted curve in the direction sought with a large enough effect; inconclusive = small, poorly fitted or top-dose-only effect, or another doubt; inactive = no such curve, though single readings can be large; an effect the other way counts as inactive or inconclusive.

SMILES | Sfp inh | JMJD2A Tudor | HP1b binding inh | BAZ2B block | G9a block
Cc1nc(NC(=O)c2ccccc2)sc1-c1csc(Nc2cccc(F)c2)n1 | 0 | - | - | ? | 44.7µM
O=C(NCCc1ccccc1)C1CCCN(c2nc3ccccc3s2)C1 (stereo not given) | 0 | 0 | 0 | 0 | 0
CC(C)C[C@@H](CN)NC(=O)c1nc[nH]c1C(=O)N[C@@H](C)C(=O)CNC[C@H](C)NC(=O)c1nc[nH]c1C(=O)N[C@@H](C)C(=O)O | - | 50µM | 0 | - | -
O=S(=O)(CCc1ccccc1)c1ccccc1 | 0 | - | - | - | -
O=C(Nc1ccon1)c1ccccc1Cl | 0 | 0 | 0 | 0 | 0
COCCNC(=O)CCC1CCN(Cc2cccc(-c3ccc(C)o3)c2)CC1 | 0 | 0 | 0 | 0 | 22.4µM
CCN1CCN(CCNC(=O)Nc2ccc([N+](=O)[O-])cc2)CC1 | 0 | 0 | 0 | 0 | 0
O=C(NCC1CCCO1)C(c1cccs1)N(Cc1cccs1)C(=O)c1ccc(-c2ccccc2)[nH]1 (stereo not given) | 0 | ? | ? | ? | ?
Cn1cc(C(F)(F)F)nc1-c1ccc(OC[C@@H](O)CNCCOc2ccc(O)c(C(N)=O)c2)cc1 | 0 | - | - | - | -
Cc1cccc(NC(=O)C(Cc2ccccc2)NS(=O)(=O)c2ccc3c(c2)c(=O)n(C)c(=O)n3C)c1 (stereo not given) | - | 0 | 0 | 89µM | 0
CCc1nnc(NC(=O)CSc2nccn2Cc2ccccc2)s1 | - | 0 | 0 | 0 | 0
C=C1C(=O)O[C@@H]2C3OC3(C)CC/C=C(\C)CC[C@@H]12 (stereo not given in full) | 0 | - | - | - | -
Cc1cc(C)nc(SCc2ccc(C(=O)N/N=C/c3ccco3)cc2)n1 | ? | 0 | 0 | ? | 40µM
COc1cc(S(=O)(=O)N(Cc2cccnc2)Cc2cccc(OC)c2OC)ccc1-n1cnnn1 | 0 | 0 | 0 | 79µM | 18µM
O=C(COC(=O)c1nc(Cl)c(Cl)c(Cl)c1Cl)c1ccc[nH]1 | - | 0 | 0 | 0 | 14µM
CC1C/C(=C/c2ccco2)C(=O)/C(=C/c2ccco2)C1 (stereo not given) | ? | - | - | 35.5µM | 12.6µM
Fc1ccc(N2CCN(Cc3c[nH]c4ccccc34)CC2)cc1 | 0 | - | - | ? | 0
CCCCNC(=S)NNC(=O)c1ccco1 | 0 | 0 | 0 | 0 | 0
Cc1nn(S(=O)(=O)c2ccc(Br)cc2)c(C)c1S(=O)(=O)N1CCOCC1 | 0 | 0 | 0 | ? | 40µM
CCC(C)Sc1nnc(Cc2cc(=O)[nH]c(=O)[nH]2)n1-c1ccc(F)cc1 (stereo not given) | ? | 0 | 0 | 0 | 40µM
COc1ccc(N2CCN(S(=O)(=O)c3ccc(OC)c(C(=O)N4CCOCC4)c3)CC2)cc1 | 0 | 0 | 0 | 0 | 45µM
COc1cc(OC)c(OC)cc1/C=N/n1c(C)nc2ccccc2c1=O | 0 | 0 | 0 | 0 | 0
Cc1ccc(-c2nc(-c3cc4cccc(OCc5ccc(F)cc5)c4oc3=O)no2)cc1 | - | 0 | 0 | 0 | 0
CC12CCC(C(=O)NCc3ccc4c(c3)OCO4)(C(=O)C1=O)C2(C)C (stereo not given) | 0 | 0 | 0 | 0 | 44.7µM
Cc1nc(SCC(=O)Nc2ccc(Cl)cc2[N+](=O)[O-])nc(C)c1C | 0 | ? | ? | 45µM | 11µM
SMILES | Sfp inh | JMJD2A Tudor | HP1b binding inh | BAZ2B block | G9a block
O=C(NCCOC(=O)Nc1cccc2ccccc12)OCc1ccccc1 | - | 0 | 0 | - | -
CC(=O)NC(C(=O)c1ccccc1)C(=O)c1ccccc1 | 0 | 0 | 0 | 0 | 50µM
O=C(NCc1ccccn1)Nc1ccc2c(c1)OCO2 | 79µM | 0 | 0 | 0 | 0
N#Cc1ccccc1-c1ccccc1C(=O)N1CCCCC1 | 0 | 0 | 0 | 0 | 0
Cc1ccc(N2CCN(C(=O)c3ccccc3NC(=O)c3ccccc3C(=O)O)CC2)cc1 | 0 | 0 | 0 | 0 | 56µM
Cn1c(=O)c2c(nc(NCCO)n2CCCc2ccccc2)n(C)c1=O | 0 | 0 | 0 | 0 | 0
O=C/C=C/c1c(-c2ccccc2)cc2oc3ccccc3cc1-2 | 0 | 6.3µM | 6.3µM | 3.5µM | 8.9µM
Cc1ccc(CN(C)C(=O)CCNS(=O)(=O)c2ccccc2)o1 | - | 0 | 0 | 0 | 0[0.501 µM]
NC(=S)N=Nc1c(O)[nH]c2ccccc12 | ? | ? | 0 | 0 | ?
CCCSc1nsc(SCCC)c1C(N)=O | 0 | 0 | 0 | 0 | 40µM
CCOC(=O)C1C(=O)OC(C)(C)C1C(C)C(=O)c1ccc(C)cc1C (stereo not given) | 0 | 0 | 0 | 0 | 0
CC(=O)Nc1ccc(C(=O)NC(C)c2ccc(-n3ccnc3)cc2)cc1 (stereo not given) | 0 | 0 | 0 | 0 | 0
COc1ccc(CCN(C)Cc2c(O)ccc3cc(Br)ccc23)cc1OC | 0 | 0 | 0 | 0 | 25.1µM
O=C(c1cc2ncccn2n1)N1CCc2c([nH]c3ccccc23)C1c1ccccc1F (stereo not given) | 0 | ? | 0 | 0 | 0
COc1ccc(-c2cc(=O)oc3c(C)c(OC(C)C(=O)Nc4ccc(CN5CCOCC5)cc4)ccc23)cc1 (stereo not given) | 0 | 0 | 0 | ? | 0[0.0925 µM]
COc1ccc(NC(=O)c2ccccc2SC)cc1 | 0 | 0 | 0 | 0 | 45µM
CCN(CC)S(=O)(=O)c1ccc(C(=O)NCc2n[nH]c(=S)n2Cc2ccccc2)cc1 | 0 | 28.2µM | 0 | 0 | ?
COc1ccc(C(=O)CSc2cc(C)[nH]c(=O)n2)cc1 | 0 | ? | 0 | 50µM | ?
CCOC(=O)c1cc(-c2ccc(/C=N\n3cnnc3)o2)ccc1Cl | 0 | 0 | 0 | 0 | 0
CCCCCC(=O)Nc1nc(C)c(-c2csc(Nc3ccccc3OC)n2)s1 | 0 | ? | 0 | ? | ?
CN(C)c1ccc(CNC(=O)C2CCN(c3nc4ccccc4[nH]3)CC2)cc1 | - | ? | 0 | ? | 16µM
COc1cc(NC(=O)N[C@@H](Cc2ccccc2)C(=O)O)cc(OC)c1 | 0 | 0 | 0 | 0 | 0
CC(=O)Nc1ccc(NC(=O)Cn2nc(C(=O)Nc3ccc(C)cc3)ccc2=O)cc1 | 0 | 0 | 0 | 0 | 0
CS(=O)(=O)c1ncc(Cl)c(C(=O)N(Cc2ccc(Cl)cc2)Cc2ccco2)n1 | - | 0 | 0 | 0 | 11µM
CC(C#N)Sc1ccc(S(=O)(=O)N2CCCCC2)cn1 (stereo not given) | - | 0 | 0 | 0 | 0[2.33 µM]
SMILES | Sfp inh | JMJD2A Tudor | HP1b binding inh | BAZ2B block | G9a block
COc1ccc(N2CCN(C(=O)c3cc(=O)c4ccc(C)cc4o3)CC2)cc1 | 0 | 0 | 0 | ? | 0[0.501 µM]
CN(C)c1ccc(C=c2c3ccccc3n3c2cc(-c2ccccc2)[n+]3C)cc1 | - | 32µM | 50µM | - | -
Cc1ccc(Nc2nnc(SC(C)C(=O)Nc3c(C)n(C)n(-c4ccccc4)c3=O)s2)cc1 (stereo not given) | 0 | 0 | 0 | 0 | ?
Cc1ccc(C)c2[nH]c(=O)c(C(c3nnnn3Cc3ccccc3)N3CCc4ccccc4C3)cc12 (stereo not given) | ? | 0 | 0 | 0 | 3.2µM
Cc1nc2c(-c3ccc(F)cc3)c(C)nn2c(C)c1CCC(=O)NCCN1CCOCC1 | 0 | 0 | 0 | 0 | ?
CSc1ccccc1NC(=O)Nc1cccc2ccccc12 | 0 | 0 | 0 | 0 | 79.4µM
Cc1cccc(C)c1-n1nnnc1SCC(=O)c1c(N)n(C2CC2)c(=O)[nH]c1=O | - | 0 | 0 | - | -
Cc1cc(C)c2c(=O)cc(CSCC(=O)Nc3nnc(C)s3)[nH]c2c1 | - | 0 | 0 | 0 | 0
